This is one part of a sample in which the strongest signals are shown more often than they occur.

Holding throughout (test): glycan array binding signal (z-score within array); higher = stronger binding
Common to all, as to settings: glycan notation: IUPAC condensed, linker removed

The target of one test is Fuc(a1-2)Gal(b1-3)GalNAc. The procedure, abridged: (§1)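 Negative Z-scores can be read as non-binding. The Z-score is calculated within each array and then averaged across arrays of one protein sequence at different concentrations or buffers and across linkers. Arrays, 3228 in all, were curated from the Consortium for Functional Glycomics database and kept only where the protein sequence was available.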

Test [1] has as its target Fuc(a1-2)Gal(b1-3)GalNAc(b1-3)Gal. The procedure, abridged:
as §1

Test [2] concerns the target Fuc(a1-2)Gal(b1-3)GalNAc(b1-3)Gal(a1-4)Gal(b1-4)Glc. The procedure, abridged:
as §1

Another test concerns the target Fuc(a1-2)Gal(b1-3)GlcNAc. The procedure, abridged:
as §1

The target in test [3] is Fuc(a1-2)[GalNAc(a1-3)]Gal(b1-4)[Fuc(a1-3)]GlcNAc. The procedure, abridged: as §1
The next test addresses Gal(a1-3)Gal(b1-3)GlcNAc. The procedure, abridged: as §1
In test [4] the target is Gal(b1-3)GalNAc(b1-3)Gal(a1-4)Gal(b1-4)Glc. The procedure, abridged:
as §1

Test [5] deals with Gal(b1-3)[Fuc(a1-4)]GlcNAc. The procedure, abridged: as §1
Test [6] addresses Gal(b1-3)[Fuc(a1-4)]GlcNAc(b1-3)Gal(b1-4)GlcNAc. The procedure, abridged:
as §1

Test [7] concerns the target Gal(b1-4)GlcNAc(b1-3)GalNAc. The procedure, abridged:
as §1

Test [8] addresses Gal3S(b1-3)[Fuc(a1-4)]GlcNAc. The procedure, abridged: as §1
The target of another test is GalNAc(a1-3)Gal. The procedure, abridged: as §1
Test [9] concerns the target GlcNAc(b1-3)[GlcNAc(b1-6)]GalNAc. The procedure, abridged:
as §1

The target of the next test is GlcNAc(b1-4)GlcNAc. The procedure, abridged:
as §1

Test [10] addresses GlcNAc(b1-6)Gal(b1-4)GlcNAc. The procedure, abridged: as §1
For test [11], the target named is Man(a1-2)Man(a1-2)Man(a1-6)[Man(a1-3)]Man. The procedure, abridged: as §1
Test [12] addresses Man(a1-2)Man(a1-3)[Man(a1-2)Man(a1-6)]Man. The procedure, abridged:
as §1

For test [13], the target named is Man(a1-2)Man(a1-6)[Man(a1-3)]Man(a1-6)[Man(a1-2)Man(a1-2)Man(a1-3)]Man. The procedure, abridged: as §1
Test [14] has as its target Neu5Ac(a2-3)Gal(b1-3)GalNAc(b1-4)[Neu5Ac(a2-3)]Gal(b1-4)Glc. The procedure, abridged:
as §1

The target in test [15] is Neu5Ac(a2-3)Gal(b1-4)GlcNAc(b1-3)Gal(b1-3)GlcNAc. The procedure, abridged:
as §1

Test [16] addresses Neu5Ac(a2-3)Gal6S(b1-4)[Fuc(a1-3)]GlcNAc. The procedure, abridged:
as §1

The target in test [17] is Neu5Ac(a2-6)Gal(b1-4)GlcNAc(b1-2)Man(a1-3)[GlcNAc(b1-2)Man(b1-4)GlcNAc(b1-2)Man(a1-6)]Man(b1-4)GlcNAc(b1-4)GlcNAc. The procedure, abridged:
as §1

Another test has as its target Neu5Ac(a2-6)GalNAc. The procedure, abridged:
as §1

The target of test [18] is Neu5Ac(a2-8)Neu5Ac(a2-8)Neu5Ac(a2-8)Neu5Ac(a2-3)[GalNAc(b1-4)]Gal(b1-4)Glc. The procedure, abridged: as §1
Another test addresses Neu5Ac(b2-6)GalNAc. The procedure, abridged:
as §1

The target of test [19] is Fuc(a1-2)[Gal(a1-3)]Gal(b1-3)GlcNAc. The procedure, abridged: as §1
Test [20] has as its target Fuc(a1-3)[Gal(b1-4)]GlcNAc(b1-3)Gal(b1-3)[Fuc(a1-4)]GlcNAc. The procedure, abridged:
as §1

The target of test [21] is Fuc(a1-3)[Gal(b1-4)]GlcNAc(b1-4)Gal(b1-4)[Fuc(a1-3)]GlcNAc. The procedure, abridged: as §1
The target in a further test is Fuc(b1-3)GlcNAc. The procedure, abridged:
as §1

Test [22] has as its target Gal(a1-3)[Gal(a1-4)]Gal(b1-4)GlcNAc. The procedure, abridged:
as §1

The target in test [23] is Gal(b1-3)[Fuc(a1-4)]GlcNAc(b1-3)Gal(b1-4)[Fuc(a1-3)]GlcNAc. The procedure, abridged: as §1
Test [24] has as its target Gal(b1-4)GalNAc(b1-3)[Fuc(a1-2)]Gal(b1-4)GlcNAc. The procedure, abridged: as §1
In test [25] the target is Gal(b1-4)GlcNAc(b1-3)Gal(b1-4)GlcNAc(b1-3)Gal(b1-4)GlcNAc. The procedure, abridged: as §1
In test [26] the target is Gal(b1-4)GlcNAc(b1-3)[Gal(b1-4)GlcNAc(b1-6)]GalNAc. The procedure, abridged:
as §1

The next test has as its target Gal3S(b1-3)GalNAc. The procedure, abridged: as §1
A further test addresses Gal3S(b1-4)Glc6S. The procedure, abridged: as §1
For the next test, the target named is Gal3S6S(b1-4)GlcNAc. The procedure, abridged:
as §1

The target of a further test is GalNAc(a1-3)GalNAc. The procedure, abridged: as §1
The target of test [27] is GlcNAc(a1-3)Gal(b1-4)GlcNAc. The procedure, abridged: as §1
Test [28] deals with GlcNAc(b1-3)[GlcNAc(b1-4)][GlcNAc(b1-6)]GlcNAc. The procedure, abridged:
as §1

Test [29] has as its target Man(a1-2)Man(a1-2)Man(a1-3)[Man(a1-2)Man(a1-3)[Man(a1-2)Man(a1-6)]Man(a1-6)]Man(b1-4)GlcNAc(b1-4)GlcNAc. The procedure, abridged: as §1
Test [30] has as its target Neu5Ac(a2-3)Gal(b1-3)GlcNAc(b1-3)Gal(b1-4)GlcNAc. The procedure, abridged: as §1
Test [31] has as its target Neu5Ac(a2-3)Gal(b1-4)GlcNAc6S. The procedure, abridged: as §1
For test [32], the target named is Neu5Ac(a2-3)[Neu5Ac(a2-6)]GalNAc. The procedure, abridged:
as §1

Test [33] deals with Neu5Ac(a2-8)Neu5Ac(a2-8)Neu5Ac(a2-3)[GalNAc(b1-4)]Gal(b1-4)Glc. The procedure, abridged: as §1

B1: Glycodelin A (Homo sapiens), P09466 (protein)
chain: MLCLLLTLGVALVCGVPAMDIPQTKQDLELPKLAGTWHSMAMATNNISLMATLKAPLRVHITSLLPTPEDNLEIVLHRWENNSCVEKKVLGEKTENPKKFKINYTVANEATLLDTDYDNFLFLCLQDTTTPIQSMMCQYLARVLVEDDEIMQGFIRAFRPLPRHLWYLLDLKQMEEPCRF
Consider B1, for which the “glycan array binding signal (z-score)” value in the test with Fuc(a1-2)Gal(b1-3)GalNAc was -0.421; in test [1], -0.414; in test [2], -0.485; with Fuc(a1-2)Gal(b1-3)GlcNAc, -0.318; in [3], -0.439; with Gal(a1-3)Gal(b1-3)GlcNAc, 4.32. The “glycan array binding signal (z-score)” value was -0.473 in test [4]; 0.183 in test [5]; 1.52 in test [6]; -0.373 in [7]; 3.69 in test [8]; -0.099 with GalNAc(a1-3)Gal. The “glycan array binding signal (z-score)” value in test [9] was -0.397; in the test with GlcNAc(b1-4)GlcNAc, -0.002; in test [10], -0.5; in test [11], -0.508; in [12], -0.43; in [13], -0.427. Moreover, the “glycan array binding signal (z-score)” value is -0.406 in test [14]; -0.449 in test [15]; -0.448 in test [16]; 2.02 in test [17]; 4.31 with Neu5Ac(a2-6)GalNAc; 4.64 in test [18]. For the same molecule, in the test with Neu5Ac(b2-6)GalNAc, the “glycan array binding signal (z-score)” value came out at 3.68.

B2: Tim-4 (Mus musculus), Q6U7R4 (protein)
chain: MSKGLLLLWLVTELWWLYLTPAASEDTIIGFLGQPVTLPCHYLSWSQSRNSMCWGKGSCPNSKCNAELLRTDGTRIISRKSTKYTLLGKVQFGEVSLTISNTNRGDSGVYCCRIEVPGWFNDVKKNVRLELRRATTTKKPTTTTRPTTTPYVTTTTPELLPTTVMTTSVLPTTTPPQTLATTAFSTAVTTCPSTTPGSFSQETTKGSAFTTESETLPASNHSQRSMMTISTDIAVLRPTGSNPGILPSTSQLTTQKTTLTTSESLQKTTKSHQINSRQTILIIACCVGFVLMVLLFLAFLLRGKVTGANCLQRHKRPDNTEDSDSVLNDMSHGRDDEDGIFTL
Turning to B2, the “glycan array binding signal (z-score)” value with Fuc(a1-2)Gal(b1-3)GalNAc is -0.114; in [19] it was 0.285; in [3] it was 0.089; in test [20] it was 0.006; in [21], -0.188; with Fuc(b1-3)GlcNAc, -0.139. Moreover, the “glycan array binding signal (z-score)” value in test [22] was -0.083; in [23] it was -0.25; in test [24], -0.661; in [25], -0.396; in test [26] it was -0.345; in the test with Gal3S(b1-3)GalNAc, 2.34. Moreover, the “glycan array binding signal (z-score)” value was 1.82 with Gal3S(b1-4)Glc6S; 1.9 in the test with Gal3S6S(b1-4)GlcNAc; -0.157 in the test with GalNAc(a1-3)GalNAc; -0.514 in [27]; 1.75 in test [28]; 0.032 in test [29]. Further, the “glycan array binding signal (z-score)” value is -0.953 in test [30], -0.51 in [31], -0.437 in test [32] and 1.32 in [33].

These data come from the supplement of paper PMC8728848.
